Laboratory results published in PubChem BioAssay AID624255 (Broad Institute, 2012).
Values joined by “and” are separate entries in the source; they are usually repeats but may differ in a detail not shown here. Equal entries are not always repeated. About 4,600 (6%) of roughly 77,000 compounds were called active. About 1% were inconclusive and are not listed.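 The calls were made as follows: active = mean inhibition above about 93%, with at least 55% of replicates each passing it (limit read from the data, passing the limit was not always enough); inconclusive = only one of those two conditions holds; inactive = neither condition holds.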 Many of the other results were omitted from the sample, so actives are more common in it than they were. More than one record can exist for a structure, and the calls need not agree.

Experiment: T. cruzi intracellular proliferation inhibitors, primary screen, cell-based, beta-gal Tulahuen parasites, NIH3T3 host, luminescence (AID 624255)
Details: T. cruzi beta-gal in NIH3T3, GalScreen luminescence, 90 h; at 8.34 µM; stronger effect = higher value

SMILES | inhibition
COc1ccc(NC(=O)Nc2ccc3c(c2)C(=O)N([C@H](C)CO)C[C@@H](C)[C@H](CN(C)Cc2ccc(Cl)c(Cl)c2)OCCCC[C@@H](C)O3)cc1 | 126% (active)
C[C@H](CO)N1C[C@H](C)[C@H](CN(C)Cc2ccncc2)Oc2cc(-c3ccncc3)ccc2S1(=O)=O | 111% (active)
C[C@@H](NC(=O)C[C@@H]1CC[C@H]2[C@@H](COC[C@@H](O)CN2C(=O)Nc2cccc(F)c2)O1)c1ccccc1 | 33.4% (inactive)
C[C@@H]1CN([C@@H](C)CO)C(=O)c2cc(NC(=O)CCCN(C)C)ccc2O[C@@H](C)CCCCO[C@@H]1CN(C)S(=O)(=O)c1ccc(Cl)cc1 | 25.4% (inactive)
C[C@@H]1CN([C@H](C)CO)S(=O)(=O)c2ccc(C3=CCCC3)cc2O[C@H]1CN(C)Cc1ccccc1F | 118% (active)
CO[C@H]1CC[C@H]2CCOc3c(C#N)cccc3C(=O)N(C)CC3(CCCCC3)CC(=O)N(C)C[C@@H]1O2 | 13.3% (inactive)
O=C(NC1CCCC1)[C@H]1[C@H](CO)[C@H]2Cn3c(cccc3=O)[C@H]2N1C(=O)NC1CCCC1 | -32.8% (inactive)
C[C@H](O)C#Cc1ccc([C@@H]2[C@H](CO)N3CCCCN(CC4CC4)C[C@@H]23)cc1 | 8.49% (inactive)
COc1ccc(NC(=O)N(C)C[C@@H]2OCCCC[C@@H](C)Oc3ccc(NC(=O)C4CCCCC4)cc3C(=O)N([C@@H](C)CO)C[C@@H]2C)cc1 | 36.5% (inactive)
O=C(C[C@@H]1C[C@H]2c3cc(NC(=O)CC4CC4)ccc3O[C@H]2[C@@H](CO)O1)NCc1ccc2c(c1)OCO2 | 30.3% (inactive)
CCC(=O)N(C)C[C@@H]1Oc2cc(-c3ccccc3OC)ccc2S(=O)(=O)N([C@H](C)CO)C[C@H]1C | 52.7% (inactive)
C[C@@H]1CCCCO[C@@H](CN(C)Cc2ccc(C(=O)O)cc2)[C@@H](C)CN([C@@H](C)CO)C(=O)c2cc(NC(=O)Nc3ccc(C(F)(F)F)cc3)ccc2O1 | 14.7% (inactive)
O=C(C[C@H]1CC[C@@H]2[C@H](COC[C@H](O)CN2Cc2ccc(Oc3ccccc3)cc2)O1)N1CCN(c2ccccc2)CC1 | 117% (active)
O=C(C[C@@H]1CC[C@H](NC(=O)Cc2ccccn2)[C@H](CO)O1)NCCc1ccncc1 | -62.5% (inactive)
COCC(=O)N1[C@H](CO)[C@@H](c2ccc(C#Cc3ccccc3F)cc2)[C@@H]1C#N | 97.7% (active)
C[C@H](O)C#Cc1ccc2c(c1)O[C@H](CN(C)C(=O)C1CCCCC1)[C@@H](C)CN([C@H](C)CO)S2(=O)=O | 60.6% (inactive)
COc1ccc(S(=O)(=O)N(C)C[C@@H]2OCCCC[C@H](C)Oc3ccc(NC(=O)Nc4ccccc4)cc3C(=O)N([C@@H](C)CO)C[C@H]2C)cc1 | 37.1% (inactive)
COc1ccccc1-c1ccc2n(c1=O)C[C@H]1[C@H](CO)[C@@H](C(=O)N[C@@H](C)c3ccccc3)[C@@H]2N1C | 18.4% (inactive)
C[C@@H]1CN([C@H](C)CO)S(=O)(=O)c2ccc(C#CCN(C)C)cc2O[C@@H]1CN(C)C(=O)CN(C)C | -40.2% (inactive)

SMILES | inhibition
COc1ccc(-c2cn(CC[C@@H]3CC[C@@H](NS(=O)(=O)c4ccccc4C)[C@H](CO)O3)nn2)cc1 | -38.7% (inactive)
C[C@@H]1CCCCO[C@@H](CN(C)Cc2ccc(C(=O)O)cc2)[C@H](C)CN([C@@H](C)CO)C(=O)c2cc(NC(=O)C3CCCCC3)ccc2O1 | -8.6% (inactive)
COc1cccc(S(=O)(=O)Nc2ccc3c(c2)[C@H]2C[C@H](CC(=O)NCc4ccc(Cl)cc4)O[C@H](CO)[C@H]2O3)c1 | 159% (active)
COc1ccc(S(=O)(=O)Nc2ccc3c(c2)C(=O)N([C@H](C)CO)C[C@@H](C)[C@@H](CN(C)CC2CCCCC2)OCCCC[C@@H](C)O3)cc1 | 110% (active)
Cc1ccc(S(=O)(=O)N2C[C@H](O)COC[C@H]3O[C@H](CC(=O)N[C@H]4CCN(Cc5ccccc5)C4)CC[C@@H]32)cc1 | -33.7% (inactive)
C[C@@H]1CN([C@H](C)CO)C(=O)c2cc(NC(=O)Cc3ccccc3)ccc2O[C@@H](C)CCCCO[C@H]1CN(C)C(=O)Cc1ccccc1 | -33.3% (inactive)
CCCC#Cc1ccc([C@@H]2[C@H](CO)N3CCCCN(S(=O)(=O)c4ccccc4F)C[C@@H]23)cc1 | 37.8% (inactive)
C/C=C/c1ccc2c(c1)O[C@H](CN(C)C(=O)Cc1ccncc1)[C@@H](C)CN([C@@H](C)CO)S2(=O)=O | 20.3% (inactive)
COc1cccc(-c2ccc3n(c2=O)C[C@@H]2[C@@H](CO)[C@H](C(=O)NCC4CC4)N(C(=O)NC(C)C)[C@H]32)c1 | -3.92% (inactive)
C[C@@H]1CCCCO[C@H](CN(C)C(=O)NC2CCCCC2)[C@H](C)CN([C@@H](C)CO)C(=O)c2cc(NC(=O)Nc3ccc(F)cc3)ccc2O1 | 93.1% (inactive)
COc1ccc(S(=O)(=O)N2CCCCN3[C@H](CO)[C@H](c4ccc(C5=CCCCC5)cc4)[C@@H]3C2)cc1 | 88.5% (inactive)
C[C@H](CO)N1C[C@H](C)[C@@H](CN(C)Cc2ccc(C(=O)O)cc2)OCCCC[C@H](C)Oc2ccc(NC(=O)c3ccccc3)cc2C1=O | 20.3% (inactive)
N#C[C@H]1[C@H](c2ccc(-c3ccccc3)cc2)[C@@H](CO)N1C(=O)Cc1ccccc1 | 79.5% (inactive)
CC(C)NC(=O)N(C)C[C@H]1OCCCC[C@@H](C)Oc2ccc(NC(=O)Nc3cccc4ccccc34)cc2C(=O)N([C@H](C)CO)C[C@@H]1C | 33.3% (inactive)
CCC(=O)N1C[C@H](C)[C@@H](OC)CN(C)C(=O)c2cc(NC(=O)c3cnccn3)ccc2OC[C@@H]1C | 11% (inactive)
C[C@H]1CN([C@@H](C)CO)S(=O)(=O)c2ccc(C#CC3CCCC3)cc2O[C@@H]1CN(C)C(=O)c1cccc(F)c1 | 115% (active)
C[C@H](O)C#Cc1ccc([C@H]2[C@H](CO)N3CCCCN(C(=O)c4ccc(F)cc4)C[C@@H]23)cc1 | 66.2% (inactive)
CC(C)NC(=O)N(C)C[C@H]1OCCCC[C@H](C)Oc2ccc(NS(=O)(=O)c3ccc(Cl)cc3)cc2C(=O)N([C@@H](C)CO)C[C@H]1C | -6.73% (inactive)
COc1cccc(S(=O)(=O)N[C@H]2CC[C@H](CCN)O[C@H]2CO)c1 | -31.7% (inactive)

SMILES | inhibition
C[C@@H]1CN([C@H](C)CO)C(=O)c2cc(C#CC3CCCC3)cnc2O[C@H]1CN(C)C(=O)C1CC1 | 32.3% (inactive)
CCCNC(=O)C[C@H]1C[C@@H]2c3cc(NS(=O)(=O)c4cccc(OC)c4)ccc3O[C@@H]2[C@@H](CO)O1 | -11.6% (inactive)
C[C@H]1CN([C@@H](C)CO)S(=O)(=O)c2ccc(-c3cncnc3)cc2O[C@H]1CN(C)Cc1ccncc1 | 25.1% (inactive)
O=S(=O)(NC[C@H]1[C@@H](c2ccccc2)[C@@H](CO)N1CC1CC1)c1ccccc1 | 10.3% (inactive)
C[C@H](CO)N1C[C@H](C)[C@H](CN(C)Cc2cccnc2)Oc2cc(C#CC3CCCC3)ccc2S1(=O)=O | 97.8% (active)
O=C(c1cccc(F)c1)N1CCCCN2[C@H](CO)[C@@H](c3ccc(-c4cncnc4)cc3)[C@H]2C1 | 44.2% (inactive)
COc1cccc(NC(=O)N(C)C[C@H]2Oc3ncc(C4=CCCCC4)cc3C(=O)N([C@H](C)CO)C[C@H]2C)c1 | -8.07% (inactive)
C[C@@H]1CN([C@H](C)CO)C(=O)c2cccc(NS(=O)(=O)c3cn(C)cn3)c2O[C@H]1CN(C)CC1CC1 | 27.4% (inactive)
COc1ccc(NC(=O)N(C)C[C@H]2Oc3cc(-c4ccncc4)ccc3S(=O)(=O)N([C@@H](C)CO)C[C@H]2C)cc1 | 53.3% (inactive)
CN(C)C(=O)c1ccc(-c2ccc3c(c2)[C@H]2[C@H](CCN2C(=O)c2ccc4c(c2)OCO4)[C@H](CO)N3)cc1 | 99.5% (active)
C[C@H](CO)N1C[C@H](C)[C@H](CN(C)C(=O)CCC(F)(F)F)OCCCC[C@H](C)Oc2ccc(NS(C)(=O)=O)cc2C1=O | -3.61% (inactive)
C[C@H]1CN([C@@H](C)CO)C(=O)c2cc(NC(=O)C3CC3)ccc2O[C@@H]1CN(C)Cc1ccc(Oc2ccccc2)cc1 | 66.9% (inactive)
COc1ccc(CN(C)C[C@@H]2Oc3ccc(NS(=O)(=O)c4ccc(OC)cc4)cc3C(=O)N([C@H](C)CO)C[C@H]2C)cc1 | 0.955% (inactive)
O=C(NCC[C@@H]1CC[C@@H](NC(=O)c2ccccc2F)[C@H](CO)O1)c1ccc2c(c1)OCO2 | 20.7% (inactive)
O=S(=O)(Cc1ccccc1)NCC[C@@H]1CC[C@@H](NS(=O)(=O)c2ccccc2)[C@@H](CO)O1 | -0.486% (inactive)
C[C@@H]1CN([C@H](C)CO)S(=O)(=O)c2ccc(C#C[C@@H](C)O)cc2O[C@@H]1CN(C)Cc1ccc(-c2ccccc2)cc1 | 73.7% (inactive) and 125% (active)
Cc1ccc(S(=O)(=O)N(C)C[C@@H]2OCCCC[C@@H](C)Oc3ccc(NC(=O)C4CCCCC4)cc3C(=O)N([C@H](C)CO)C[C@H]2C)cc1 | 24% (inactive)
N#C[C@@H]1[C@@H](c2ccc(C#Cc3cccc(F)c3)cc2)[C@@H](CO)N1C(=O)C1CCC1 | 101% (active)
O=S(=O)(c1ccccc1)N1CC[C@@H]2[C@H]1c1cc(C#Cc3cccc(F)c3)ccc1N[C@@H]2CO | 102% (active)
